# ABHD5-PLIN5 inh = ABHD5-PLIN5 protein interaction inhibition; Q00G26+Q8WTS1; Split G. princeps luciferase complementation, luminescence, 4 h; inhibition, % at 4 µM; actives 0.78% (n = 360,000);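 active = inhibition above the mean inhibition across every tested compound plus 3 SD, cut at about 22% in these data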
# Target sequence (Q00G26 whole entry, looked up): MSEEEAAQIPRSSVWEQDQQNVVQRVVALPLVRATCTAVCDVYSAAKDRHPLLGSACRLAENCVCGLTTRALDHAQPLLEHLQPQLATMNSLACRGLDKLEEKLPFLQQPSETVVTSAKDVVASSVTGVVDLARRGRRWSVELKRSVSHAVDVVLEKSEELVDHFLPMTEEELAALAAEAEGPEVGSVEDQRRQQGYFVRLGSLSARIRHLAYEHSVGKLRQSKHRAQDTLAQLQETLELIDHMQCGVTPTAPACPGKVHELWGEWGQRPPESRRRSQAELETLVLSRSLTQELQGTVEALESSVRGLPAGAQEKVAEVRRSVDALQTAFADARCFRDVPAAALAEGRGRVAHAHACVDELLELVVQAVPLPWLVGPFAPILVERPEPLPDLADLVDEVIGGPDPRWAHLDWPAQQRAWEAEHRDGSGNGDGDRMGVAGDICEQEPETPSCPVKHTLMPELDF
# Target sequence (Q8WTS1 whole entry, looked up): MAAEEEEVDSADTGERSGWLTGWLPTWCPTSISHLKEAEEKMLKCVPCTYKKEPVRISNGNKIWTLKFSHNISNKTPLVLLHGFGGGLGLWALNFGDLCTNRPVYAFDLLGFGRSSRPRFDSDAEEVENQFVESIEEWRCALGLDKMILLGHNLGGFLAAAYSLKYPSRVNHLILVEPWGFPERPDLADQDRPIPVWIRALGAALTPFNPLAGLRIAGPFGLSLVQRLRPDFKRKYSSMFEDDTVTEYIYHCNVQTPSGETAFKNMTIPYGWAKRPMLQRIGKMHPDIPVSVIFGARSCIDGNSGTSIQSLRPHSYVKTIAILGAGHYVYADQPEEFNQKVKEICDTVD
# NOD2-RIPK2 inh = inhibitors of human NOD2-RIPK2 interaction; actives 0.38% (n = 360,000); inhibition, % at 4.98 µM; CHO BLA complementation NOD2-RIPK2, CCF4 ratio; O43353; in the data active = inhibition above about 21%
# TLR4 MyD88 comp = blocks binding of human TLR4 to MyD88 | O00206+Q99836 | HeLa CL3-4 TLR4/MyD88 BLA complementation, FRET ratio | inhibition, % at 8.4 µM | actives 0.18% (n = 200,000) | AID 861; in the data active = inhibition above about 25%
# TLR9-MyD88 block = TLR9-MyD88 interaction inhibition; Q9NR96+Q99836; CHO BLA complementation TLR9-MyD88, CCF4 FRET ratio; inhibition, % at 4.98 µM; actives 0.21% (n = 340,000); AID 504734;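 active = inhibition above the mean over all tested compounds plus 3 SD, cut at about 21% in these data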
# TLR4 MyD88 cnf = confirmation of human TLR4-MyD88 binding inhibitors. shares compounds with TLR4 MyD88 comp. HeLa CL3-4 BLA complementation, CCF4 FRET ratio. inhibition, % at 8.4 µM. actives 50% (n = 350);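 active = mean inhibition across three repeat runs above about 25% carried over from the earlier screen, limit read from the data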
# BLA inh HeLa = inhibits beta-lactamase activity, counter-screen to TLR4-MyD88 binding inhibitors. shares compounds with TLR4 MyD88 comp. HeLa BLA reporter, CCF4 FRET ratio. inhibition, % at 8.4 µM. actives 63% (n = 350);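 active = mean inhibition over three repeats above about 26% taken from the earlier screen, limit read from the data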;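 note: HeLa cells stably expressing beta-lactamase reporter as counterscreen for TLR4-MyD88 inhibitors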
# TLR9-MyD88 conf = confirmation of human TLR9-MyD88 binding inhibitors; shares compounds with TLR9-MyD88 block; CHO TLR9/MyD88 BLA complementation, CCF4 FRET ratio; inhibition, % at 4.98 µM; actives 51% (n = 680);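 active = mean inhibition across three repeats above about 21% taken from the earlier screen, limit read from the data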;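 note: blue over green emission ratio reports constitutive TLR9 MyD88 association via BLA complementation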
# BLA counter-1 = counter-screen for TLR9-MyD88 inhibitors: non-selective beta-lactamase inhibitors; shares compounds with TLR9-MyD88 block; CHO-BLA cells, CCF4 FRET ratio, BLA reporter; inhibition, % at 4.98 µM; actives 7% (n = 680); AID 540251;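 active = mean inhibition above a 50% cutoff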;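 note: counterscreen of TLR9-MyD88 hits on CMV-driven BLA in CHO-K1 cells; higher means less blue over green ratio so more BLA blockade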
# TLR9 CHO cytotox = counter-screen for TLR9-MyD88 inhibitors: cytotoxicity in CHO cells; shares compounds with TLR9-MyD88 block; luminescence; inhibition, % at 4.98 µM; actives 39% (n = 680); AID 588336; in the data active = inhibition above about 11%
# ABHD5-PLIN5 conf = ABHD5-PLIN5 interaction inhibition, confirmed; shares compounds with ABHD5-PLIN5 inh; biochemical ABHD5-PLIN5 interaction, luminescence; inhibition, % at 4 µM; actives 67% (n = 2,200); in the data active = inhibition above about 23%
# HNF4 counter = HNF4 split-luciferase signal hit, counter-screen; AID 651674; actives 77% (n = 2,200); shares compounds with ABHD5-PLIN5 inh; inhibition, % at 4 µM; HNF4 dimerization, luminescence, biochemical;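 active = mean inhibition across replicate wells exceeding the computed hit threshold, cut at about 13% in these data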;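 note: light from luciferase halves that rejoin when HNF4 fusion proteins dimerize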
# NOD2 RIPK2 conf = confirmation of human NOD2-RIPK2 interaction inhibitors; inhibition, % at 4.98 µM; actives 70% (n = 1,200); shares compounds with NOD2-RIPK2 inh; CHO cells, NOD2-RIPK2 BLA complementation, CCF4 FRET;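 active = mean inhibition across replicates above a set limit taken from the earlier primary screen, cut at about 21% in these data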
# BLA counter-2 = hits BLA reporter in NOD2-RIPK2 inhibitor counterscreen | AID 624371 | shares compounds with NOD2-RIPK2 inh | CHO BLA reporter, CCF4 FRET ratio | actives 57% (n = 1,200) | inhibition, % at 4.98 µM;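 active = mean inhibition above the low-control mean inhibition plus three low-control SD, cut at about 11% in these data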
# Numbers stand for hits; . = inactive; / = no result shown. Compounds with a hit are over-represented: about 1.2% of the library has one in this group of screens.
SMILES,ABHD5-PLIN5 inh,NOD2-RIPK2 inh,TLR4 MyD88 comp,TLR9-MyD88 block,TLR4 MyD88 cnf,BLA inh HeLa,TLR9-MyD88 conf,BLA counter-1,TLR9 CHO cytotox,NOD2 RIPK2 conf,BLA counter-2,others
CN(C)CCCN1C(=O)c2cccc3c([N+](=O)[O-])ccc(c23)C1=O,.,82,86,70,86,109,55,72,95,90,77,
CCOC(=O)Cc1csc(NC(=O)Cc2ccccc2)n1,.,.,.,.,/,/,/,/,/,/,/,
CCN(CC)c1ccc(NC(=O)COC(=O)/C=C/c2nc3ccccc3s2)cc1,.,.,.,.,/,/,/,/,/,/,/,
COC(=O)c1ccc2c(=O)n(CC3CCCO3)c(SCC(=O)NCCc3ccc(S(N)(=O)=O)cc3)nc2c1 (stereo not drawn),.,.,.,.,/,/,/,/,/,/,/,
CCC(/C=C1\Sc2ccc(OC)cc2N1CC)=C\c1sc2ccc(OC)cc2[n+]1CCCS(=O)(=O)[O-],.,.,.,.,/,/,/,/,/,/,/,
CCc1ccc(/C(C)=N\Nc2ccc([N+](=O)[O-])cc2)cc1,.,30,32,31,32,55,23,.,.,41,46,
CCC(=O)OCCNc1cc(Sc2nc3ccccc3[nH]2)c2nonc2c1[N+](=O)[O-],43,80,29,56,.,.,/,/,/,93,48,ABHD5-PLIN5 conf=63;HNF4 counter=111
CC/C(=N\Nc1ccc([N+](=O)[O-])cc1)c1ccccc1,.,27,31,22,.,35,.,.,.,38,40,
COc1ccc(/C=C2\CCC(C3CCCC3)C2=O)c(OC)c1 (stereo not drawn),.,.,/,.,/,/,/,/,/,/,/,
CC(C)(C)c1ccc(-n2nc(C(N)=O)c(O)cc2=O)cc1,.,.,.,.,/,/,/,/,/,/,/,
Cc1c(Nc2cc(Cl)c3nonc3c2[N+](=O)[O-])c(=O)n(-c2ccccc2)n1C,.,84,38,50,29,.,48,.,98,56,31,
CC1(C)CC(=O)C2=C(C1)OC1=C(C(=O)CC(C)(C)C1)C2c1ccc(O)cc1O,87,67,34,.,.,.,/,/,/,79,.,ABHD5-PLIN5 conf=102;HNF4 counter=108
COc1ccc(NS(=O)(=O)c2cc(NC(=O)COc3ccc(OC)cc3)ccc2N2CCOCC2)cc1,.,.,/,.,/,/,/,/,/,/,/,
O=C(NC(NC(=S)Nc1ccc(Cl)cc1Cl)C(Cl)(Cl)Cl)c1cccc([N+](=O)[O-])c1 (stereo not drawn),.,.,.,.,/,/,/,/,/,/,/,
CCOc1ccc(/C=C/[N+](=O)[O-])c2ccccc12,79,58,27,.,.,.,/,/,/,91,.,ABHD5-PLIN5 conf=103;HNF4 counter=108
Nc1cccc2c1C(=O)N(CC(=O)NC13CC4CC(CC(C4)C1)C3)C2=O,.,39,31,.,.,37,/,/,/,44,47,
C/C(=N\Nc1ccc([N+](=O)[O-])cc1)c1ccco1,.,25,29,30,27,42,.,.,.,36,41,
COc1ccccc1C(=O)NNC(=O)c1ccc(Br)cc1,.,.,/,.,/,/,/,/,/,/,/,
CCC(C)Sc1ccc(-c2nc3ccc(C)cn3c2NCc2ccccc2)cc1OC (stereo not drawn),.,.,/,.,/,/,/,/,/,/,/,

# Screening data: PubChem BioAssay, The Scripps Research Institute Molecular Screening Center
